# Cav3 T inh = inhibitors of human Cav3.2 T-type calcium channel; 100,000 compounds, 4% hits; Cav3.2-expressing cells, Fluo-4 calcium fluorescence FDSS; active compounds read low; O95180; B-score at 10 µM;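 active = single-dose well whose peak fluorescence ratio is a statistical outlier from its plate by either plate-standardised score or position-corrected B-score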
# PostGolgi ctrl = inhibits growth of the yeast control strain; efflux-deficient yeast background strain, growth absorbance A615, 16 h; inhibition, % at 10 µM; 98,000 compounds, 5% hits
# sEH activator = activators of human soluble epoxide hydrolase; purified human sEH enzymatic activity, activator screen; activation, % at 2 µM; 91,000 compounds, 0.04% hits; in the data active = activation above about 37%
# Target sequence (P34913 whole entry, looked up): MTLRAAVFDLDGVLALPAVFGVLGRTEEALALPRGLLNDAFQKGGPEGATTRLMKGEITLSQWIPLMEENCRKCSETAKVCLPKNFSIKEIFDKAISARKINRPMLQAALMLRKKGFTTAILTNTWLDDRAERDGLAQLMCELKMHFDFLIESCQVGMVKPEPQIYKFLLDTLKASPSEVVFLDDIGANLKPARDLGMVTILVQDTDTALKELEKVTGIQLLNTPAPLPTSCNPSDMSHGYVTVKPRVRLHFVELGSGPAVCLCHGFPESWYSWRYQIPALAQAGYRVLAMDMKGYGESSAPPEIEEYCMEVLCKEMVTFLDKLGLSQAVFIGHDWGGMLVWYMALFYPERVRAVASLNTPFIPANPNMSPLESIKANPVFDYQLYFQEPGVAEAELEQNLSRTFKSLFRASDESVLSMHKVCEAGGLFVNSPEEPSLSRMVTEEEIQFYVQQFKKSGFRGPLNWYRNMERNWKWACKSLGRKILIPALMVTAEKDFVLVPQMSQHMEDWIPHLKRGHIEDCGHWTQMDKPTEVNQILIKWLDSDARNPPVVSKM
# PostGolgi yeast = growth inhibition of a yeast mutant, post-Golgi transport screen; post-Golgi transport phenotypic cell assay; inhibition, % at 10 µM; 98,000 compounds, 0.9% hits;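 note: yeast cells grown in 1536-well plates; yeast grown about 18 h at 30C before absorbance read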
# sEH inhibitor = inhibitors of human soluble epoxide hydrolase; 91,000 compounds, 0.34% hits; recombinant human sEH enzymatic activity assay; inhibition, % at 2 µM; in the data active = inhibition above about 80%
# A number is an active result; n = inactive; x = no result given. Only some compounds are listed: those with a hit (about 7.8% of all), similar ones and a draw of the others. Cut-off read from the data, not from the text of the source, unless noted: active = inhibition above about 30%; inactive = the rest.
SMILES,Cav3 T inh,PostGolgi ctrl,sEH activator,PostGolgi yeast,sEH inhibitor
CCN1C(=O)CC(C(=O)O)SC1=Nc1ccc(OC)cc1 (centres undefined),n,n,n,n,n
O=C(CSc1nnnn1-c1ccc(F)cc1)Nc1nc2ccccc2s1,n,n,n,n,n
CCOC(=O)c1nnn(CC(=O)Nc2cccc(Cl)c2C)c1C(=O)OCC,n,n,n,n,n
CCN(CC)c1nc2ccccc2nc1-n1nc(C)cc1C,n,43,n,n,n
COc1ccc(Oc2ccc3c(C(F)(F)F)cc(C(F)(F)F)nc3n2)cc1,n,n,n,n,n
CCC(C)N(NC(C)=O)c1nc(Cl)nc(NC(C)C)n1 (centres undefined),n,n,n,n,n
Cc1cnc(NC(=O)c2cc3c(C)nn(-c4ccccc4)c3s2)s1,n,n,n,n,n
CC1CCCN(CCOCCOc2ccc(Cl)cc2Br)C1 (centres undefined),n,n,n,103,n
Cc1ccc(Cl)cc1N1CCN(C(=O)CN(C2CCCCC2)S(C)(=O)=O)CC1,-4.9,x,n,x,n
CN(C(=O)c1ccccc1Cl)C1CCCCC1,n,n,n,n,n
COC(=O)c1ccccc1NC(=O)N1c2ccccc2CC1C (centres undefined),n,47.5,n,n,n
C=CCn1cc(/C=N\NC(=O)c2cc3c(ccc4ccccc43)o2)c2ccccc21,n,35,n,n,n
O=C(Nc1ccc2c(c1)OCO2)c1cccc(F)c1,n,n,n,n,n
CCN(CC)S(=O)(=O)c1ccc2c(c1)nc(SCc1nc3ccsc3c(=O)[nH]1)n2CC,n,n,n,n,n
COc1ccccc1CNC(=O)c1cc2c(C)nn(Cc3ccc(F)cc3)c2s1,n,33,n,n,n
Cc1cccc(-c2cc3nc4c(c(N5CCCC(O)C5)n3n2)CCC4)c1 (centres undefined),n,79,n,n,n
O=C(OCn1nnc2ccccc2c1=O)C1CCN(S(=O)(=O)c2cccs2)CC1,n,n,x,n,x
O=C1C2C3C=CC(C3)C2C(=O)N1c1ccncc1 (centres undefined),x,n,n,n,n
Cc1nc2ccc(NC(=O)c3cccs3)cc2c(=O)n1Cc1ccc(Cl)cc1,n,32.4,n,n,n
O=C(NC1CCN(C(=O)N2CCOCC2)CC1)c1ccccc1,n,34,n,n,n
O=c1cc(C(Cl)(Cl)Cl)oc2c1ccc1ccccc12,n,53,n,n,n
CCCNC(=O)c1ccc2nc(-c3ccccc3)c(-c3ccccc3)nc2c1,n,n,n,n,n
O=[N+]([O-])c1ccc2nc(/C=C/c3ccc(Cl)cc3)[nH]c2c1,n,75,n,47,n
Cc1ccc(CN2C(=O)C3CCCN3c3ccc(S(=O)(=O)N4CCOCC4)cc32)cc1 (centres undefined),n,n,n,n,n
Cc1ccc(C(=O)NCc2ccco2)cc1S(=O)(=O)Nc1cccc(Cl)c1,-6,n,n,n,n
SMILES,Cav3 T inh,PostGolgi ctrl,sEH activator,PostGolgi yeast,sEH inhibitor
Cc1ccc2nc(SCC(=O)Nc3ccc4c(c3)OCCO4)[nH]c2c1,n,n,n,n,n
Cc1ccc(-c2cc(C(=O)NCC3CCCO3)no2)cc1 (centres undefined),n,n,n,n,n
Cc1cccc(OCc2nnc(NC(=O)Cc3cccs3)s2)c1,n,x,n,x,n
CC(C)OC(=O)c1c(N)n(CCCN2CCOCC2)c2nc3ccccc3nc12,n,n,n,n,n
Cn1c(=O)cc(SCC(=O)NCCN2CCN(c3ccccc3F)CC2)c2cc(Cl)ccc21,n,n,n,n,n
CCC(=O)Nc1cc(C)c(NC(=O)c2ccccc2OC)cn1,n,n,n,n,n
CC1CCC(NC(=O)CN2CCCN(Cc3ccc(F)cc3Cl)C2=O)CC1 (centres undefined),-3.89,n,x,n,x
C=CCn1c(SCC(=O)N2CCc3ccccc3C2)nc2ccccc2c1=O,n,49,n,n,n
CNC(=O)CN(c1ccc(F)cc1)S(=O)(=O)c1cc(C)ccc1OC,n,n,n,n,n
C=C(C)COc1ccc(-c2ncncc2Oc2ccc(OC)cc2)c(O)c1,n,n,n,66,n
Cc1cccc(Nc2nc(-c3cccs3)cs2)n1,n,x,n,x,n
COC(=O)C1=C(N)Oc2cc(C)n(CC3CCCO3)c(=O)c2C1c1ccccc1OC (centres undefined),n,n,n,n,n
Cc1ccc(C)c(N/C=C(\C#N)c2nc3ccccc3o2)c1,n,x,n,x,n
CCOc1ccccc1N1CCN(C(=O)c2cccc(-c3ccc(O)cc3)c2)CC1,x,99,n,n,n
CCc1nc(SCC(=O)c2cccs2)c2oc3ccccc3c2n1,n,n,x,n,x
CN1CCN(c2ccc([N+](=O)[O-])c(-n3nc(-c4ccccc4)c4ccccc4c3=O)c2)CC1,n,n,n,n,n
COC(=O)NC1CSCC1OC(=O)CN1C(=O)c2ccccc2C1=O (centres undefined),n,40,x,n,x
CC(C)CCC(C)N=Cc1c(O)n(Cc2ccccc2)c(=O)c2ccccc12 (centres undefined),n,n,n,n,n
CC(=O)Nc1ccc(Oc2cc(C#N)c(C#N)cc2N2CCCCCC2)cc1,-3.8,n,n,n,n
Cc1ccc(S(=O)(=O)N2CCCC(NC(=O)N3CCN(c4ccccc4)CC3)C2)cc1 (centres undefined),-4.4,n,n,n,n
COc1ccc(OC)c(NC(=O)CS(=O)(=O)Cc2nc(-c3ccccc3C)oc2C)c1,n,n,n,n,n
O=C1CC(=C2c3ccccc3-c3ccccc32)C(=O)N1CCN1CCN(c2cccc(Cl)c2)CC1,n,x,n,x,n
O=C(NC1CCCc2ccccc21)c1cccc(S(=O)(=O)N2CCN(c3ccccc3)CC2)c1 (centres undefined),-10,n,n,n,n
Cc1ccsc1C1C=C(c2cccc(Br)c2)Nc2ncnn21 (centres undefined),n,37,n,n,n
CCC(Sc1nnnn1-c1ccccc1)C(=O)Nc1nc2ccccc2s1 (centres undefined),-6.7,44,n,n,n
SMILES,Cav3 T inh,PostGolgi ctrl,sEH activator,PostGolgi yeast,sEH inhibitor
Cc1cc(NC(=O)c2cccc3ccccc23)cc(C)c1OCC(=O)N1CCOCC1,n,n,n,n,n
CCCCCC(=O)Nc1cccc(C2=NOC3(C2)C[C@@H](C(N)=O)N(C(=O)C2(C)CC2)C3)c1 (some centres undefined),n,x,x,x,x
CCOc1cc(C2CC(=O)c3c(ccc4ccccc34)N2)ccc1O (centres undefined),n,n,n,n,n
CCCCCC(=O)NC(NC(=S)N1CCOCC1)C(Cl)(Cl)Cl (centres undefined),n,x,n,x,n
Cc1ccccc1Nc1nc(N)nc(CN2C(=O)NC3(CCCCC3C)C2=O)n1 (centres undefined),n,n,x,n,x
N#CC1=C(c2ccccc2)/C(=C/c2ccccc2)OC1=O,n,51,n,n,n
CN(C)c1ccc(/C=C(\C#N)C(=O)Nc2nc3c(s2)CCN(Cc2ccccc2)C3)cc1,-3.97,n,n,x,n
Cc1cc(C(=O)CN2C(=O)NC(c3ccccc3)(c3ccccc3)C2=O)c(C)n1Cc1ccccc1,-4.99,n,n,n,n
O=C(Nc1nnc(-c2ccc3c(c2)CCCC3)o1)C1COc2ccccc2O1 (centres undefined),-4.9,72,n,100,n

# Source: PubChem BioAssay (several laboratories)
